Measurements from PubChem BioAssay.
Calls of active or inactive are those of the source.

assay: FRG1 promoter luciferase signal modulators, primary screen, FRG1 inhibition for FSHD, cell-based, C2C12 myotubes, firefly/Renilla luciferase, luminescence (AID 1084); settings: higher = more signal, called active from +8 up or from −8 down

z-score, inactive:
O=C1C[C@@](C(=O)O)(c2ccc([N+](=O)[O-])cc2)[C@@H](c2ccc(CO)cc2)N1CC12CC3CC(CC(C3)C1)C2 -2.54
Cc1ccc(S[C@]2(C(=O)O)CC(=O)N(Cc3ccccc3C(F)(F)F)[C@@H]2c2ccc(CO)cc2)cc1 -0.383
COC(=O)c1ccc(OC)c(/C=C\CC(CCc2ccccc2)OC(C)=O)c1 (stereo unspecified) -2.76
C#CCNS(=O)(=O)N(C)C -0.533
O=C1CSC(c2cccc([N+](=O)[O-])c2)N1c1ccccc1 (stereo unspecified) -0.239
CCN(CC)c1ccc(N2CC=CC34O[C@@H]5/C=C\CCCOC(=O)C5[C@H]3C(=O)N(CCCCCO)[C@@H]4C2=O)cc1 (stereo partly specified) 0.609
OCc1ccc(-c2cc[n+](Cc3cccc(OC(F)(F)F)c3)cc2)cc1 1.41
COCC1=C([C@H](O)CCc2ccccc2)[C@H](CO)[C@@H]2C(=O)N(C)C(=O)[C@@H]2C1 -2.22
COC(=O)[C@@]1(Cc2ccc(F)cc2)[C@H]2c3cc(C(=O)N(C)C)n(Cc4ccc(C)c(F)c4F)c3C[C@H]2CN1C(=O)c1ccccc1 0.55
CCOC(=O)C[C@H]1[C@H](OC(=O)c2ccc(C(=O)c3ccccc3)cc2)[C@@H](NC(=O)C2CCCCC2)c2cc(OCCCO)ccc2N1C(=O)Cc1ccc(OC)cc1 -1.01
CCCN1C(=O)[C@@]2(Cc3ccccc3)N=C(c3ccc(OCCCO)cc3)O[C@H]2c2ccccc21 -1.25
O=C1C2C=CC(C(O)c3ccccn3)N(Nc3ccccc3)C2C(=O)N1c1ccccc1 (stereo unspecified) 1.29
COc1cc(C(O)C2C=CC3C(=O)N(C)C(=O)C3N2NC(=O)OC(C)(C)C)cc(OC)c1OC (stereo unspecified) -0.167
COCC(=C=CC[C@@H](O)c1ccccc1OCCO)C[C@@H](O)c1ccccn1 -0.0964
C[N+](C)(C)CCCC[C@@H]1NC(=O)[C@@H]2C[C@H](C(=O)O)[C@H](c3cccc(OCCO)c3)N2C1=O -0.112
C=CCC(OC(C)=O)[C@@H]1[C@@H](N(Cc2ccc(-c3cccc(C(F)(F)F)c3)o2)C(=O)c2cccc3ccccc23)c2cc(OCCCO)ccc2N1C(=O)c1ccc(-c2ccccc2)cc1 (stereo partly specified) -0.579
COCCCNC(=O)[C@@]1(C)c2ccccc2C(=O)N(c2ccc(C)cn2)[C@H]1c1ccc(CO)cc1 0.811
COCCCNC(=O)[C@@]1(Cc2ccccc2CN=[N+]=[N-])N=C(c2ccc(OCCCO)cc2)O[C@H]1c1ccccc1N=[N+]=[N-] -1.21
CC1(C)[C@@H]2CC(C(O)C3C=CC4C(=O)N(c5ccccc5)C(=O)C4N3Nc3ccccc3F)=C[C@@H]1C2 (stereo partly specified) -3.65
CCOC(=O)C[C@H]1[C@H](OC(=O)Cc2ccc3c(c2)OCO3)[C@@H](NC(=O)c2ccccc2)c2cc(OCCCO)ccc2N1C(=O)c1ccc2ccccc2n1 -4.6
C=CC[C@]1(C(=O)NCC(O)CO)N=C(c2ccc(OCCCO)cc2)O[C@H]1c1ccccc1N=[N+]=[N-] (stereo partly specified) 1.25
C=C(COC)C(=O)CC[C@H](OC(=O)c1ccccc1-c1ccccc1C(=O)O)c1ccc(OCCO)cc1 0.552
COC(=O)[C@@]1(Cc2ccc(OC)cc2)[C@H]2c3cc(C(=O)N(C)C)n(Cc4cc(F)c(F)c(F)c4)c3C[C@H]2CN1C(=O)c1ccccc1 2.19
C=CCC(OC(C)=O)[C@@H]1[C@@H](N(Cc2ccc(-c3ccccc3)cc2)C(=O)Cc2ccc(OC)cc2)c2cc(OCCCO)ccc2N1C(=O)c1ccc(-c2ccccc2)cc1 (stereo partly specified) -1.24
COc1ccc(CCNC(=O)[C@@H]2c3ccccc3C(=O)N(Cc3ccccc3)[C@H]2c2ccc(CO)cc2)cc1 -2.26
COC(=O)C(CC#Cc1ccc2c(c1)[C@]1(C(=O)N2)[C@H](c2ccccc2OCCO)N2[C@H](c3ccccc3)[C@H](c3ccccc3)OC(=O)[C@H]2[C@@H]1C(=O)Nc1nc2ccccc2s1)C(=O)OC 1.94
COc1cc2c(cc1OC)CN(C(=O)[C@@H]1[C@H]3C(=O)O[C@H](c4ccccc4)[C@H](c4ccccc4)N3[C@H](c3ccc(OCCO)cc3)[C@@]13C(=O)Nc1ccc(C#CCCO)cc13)CC2 0.838
C[N+](C)(C)CCCCCCNC(=O)[C@H]1C[C@H]2C(=O)N3CCC[C@H]3C(=O)N2[C@H]1c1cccc(OCCO)c1 4.55
C=C(C(=O)CC[C@H](OC(=O)c1cccnc1)c1ccc(OCCO)cc1)C(C)C 1.14
C=C(COC)C(=O)CC[C@H](OC(=O)c1ccccc1-c1ccccc1C(=O)O)c1ccc(CO)o1 -0.362
COC(=O)[C@@]1(Cc2ccccc2)[C@H]2c3cc(C(=O)N4CCCC4)n(Cc4ccc(OC(F)(F)F)cc4)c3C[C@H]2CN1C(=O)c1ccccc1 0.705
CO[C@H]1O[C@H](CO)[C@@H](OC(=O)c2ccc(Br)cc2)[C@@H]2OC(=O)[C@H](Cc3cccc(Br)c3)C/C=C/C[C@@H](Cc3cccc(Br)c3)C(=O)O[C@@H]12 0.374
Cc1ccc(N2C(=O)c3ccccc3[C@](C)(C(=O)NC(C)C)[C@@H]2c2ccc(CO)cc2)nc1 -0.0923
NC(=O)[C@@H]1[C@H]2C(=O)O[C@H](c3ccccc3)[C@H](c3ccccc3)N2[C@H](c2ccccc2OCCO)[C@@]12C(=O)Nc1ccc(C#CCCO)cc12 0.7
O=C1O[C@H](c2ccccc2)[C@H](c2ccccc2)N2[C@H]1[C@@H](C(=O)N1CCN(c3ncccn3)CC1)[C@]1(C(=O)Nc3ccc(C#CCCO)cc31)[C@H]2c1ccc(OCCO)cc1 0.0862
CCCC=C(CCC)[C@@H](NS(=O)(=O)c1cccc2cccnc12)c1ccc(C(=O)OC)cc1 1.76
